Results taken from the supplement of paper PMC6555819.

Columns and labels:
Experiment in all cases: PBM binding z-score (relative to random genomic background probes); higher = stronger binding; sequences stand for … in GC…GCGATTGACAGCGTAGAATGAAGG
[1] = test system: FXR:RXRa (NR concentration 270 nM, RXRa partner concentration 90 nM)
How it was run: (§1)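 Each nuclear receptor dimer, without ligand, was incubated for 1 h on custom Agilent 4×180K protein-binding microarrays. Binding was detected with antibodies against each partner (one per run), and scanned fluorescence was regression-normalized. The binding z-scores are referenced to random human genomic background probes.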

[2] = test system: LXRa:RXRa (NR concentration 270 nM, RXRa partner concentration 90 nM)
How it was run: as §1

[3] = test system: LXRa homodimer (NR concentration 270 nM)
How it was run: as §1

[4] = test system: LXRb:RXRa (NR concentration 270 nM, RXRa partner concentration 90 nM)
How it was run: as §1

[5] = test system: LXRb homodimer (NR concentration 270 nM)
How it was run: as §1

[6] = test system: PPARa:RXRa (NR concentration 270 nM, RXRa partner concentration 90 nM)
How it was run: as §1

[7] = test system: PPARg:RXRa (NR concentration 180 nM, RXRa partner concentration 90 nM)
How it was run: as §1

[8] = test system: PPARg:RXRa 270nM:90nM, anti-RXR (NR concentration 270 nM, RXRa partner concentration 90 nM)
How it was run: as §1

[9] = test system: PPARg:RXRa 30nM:10nM, anti-RXR (NR concentration 30 nM, RXRa partner concentration 10 nM)
How it was run: as §1

[10] = test system: PPARg:RXRa 90nM:30nM, anti-RXR (NR concentration 90 nM, RXRa partner concentration 30 nM)
How it was run: as §1

[11] = test system: PPARg:RXRa DBDmut IVT, anti-RXR (DBD mutation: RXRa K156A/R161A, NR concentration 270 nM, RXRa partner concentration 90 nM)
How it was run: as §1

[12] = test system: PPARg:RXRa IVT, anti-PPARg (NR concentration 270 nM, RXRa partner concentration 90 nM)
How it was run: as §1

[13] = test system: PPARg DBDmut:RXRa IVT, anti-PPARg (DBD mutation: PPARg1 K132A/R137A, NR concentration 270 nM, RXRa partner concentration 90 nM)
How it was run: as §1

[14] = test system: PPARg DBDmut IVT, anti-PPARg (DBD mutation: PPARg1 K132A/R137A, NR concentration 270 nM)
How it was run: as §1

[15] = test system: PPARg homodimer (NR concentration 180 nM)
How it was run: as §1

[16] = test system: PXR:RXRa (NR concentration 270 nM, RXRa partner concentration 90 nM)
How it was run: as §1

[17] = test system: PXR homodimer (NR concentration 270 nM)
How it was run: as §1

[18] = test system: RARa:RXR (NR concentration 270 nM, RXRa partner concentration 90 nM)
How it was run: as §1

[19] = test system: RARa homodimer (NR concentration 270 nM)
How it was run: as §1

[20] = test system: RARb:RXRa (NR concentration 270 nM, RXRa partner concentration 90 nM)
How it was run: as §1

Row | Sequence | PBM binding z-score [1] | PBM binding z-score [2] | PBM binding z-score [3] | PBM binding z-score [4] | PBM binding z-score [5] | PBM binding z-score [6] | PBM binding z-score [7] | PBM binding z-score [8] | PBM binding z-score [9] | PBM binding z-score [10] | PBM binding z-score [11] | PBM binding z-score [12] | PBM binding z-score [13] | PBM binding z-score [14] | PBM binding z-score [15] | PBM binding z-score [16] | PBM binding z-score [17] | PBM binding z-score [18] | PBM binding z-score [19] | PBM binding z-score [20]
1 | CAAACTCGGTCACAGAGGTCAAAGTCCGTGCGTA | 5.99 | 6.29 | 7.24 | 5.29 | 2.04 | 5.72 | 5.27 | 6.24 | 3.25 | 5.58 | 5.32 | 6.01 | 1.83 | 1.84 | 5.93 | 6.25 | 8.31 | 6.39 | 2.88 | 4.75
2 | ACAGAGAGGTGATGAAGGTAACTCAGGCTATCAT | 0.1 | -0.0398 | -0.296 | 0.23 | 0.0774 | 0.952 | 0.708 | 0.305 | 0.188 | 0.328 | 1.04 | 1.11 | 0.359 | -0.0267 | 0.505 | 0.0565 | 0.268 | 0.393 | 0.478 | 0.825
3 | CAAACTAGGTCAAGAGGTCAAAGTCCGCTTCCCG | 7.09 | 6.37 | 6.55 | 5.7 | 1.96 | 6.67 | 9.95 | 8.33 | 6.28 | 8.63 | 8.49 | 8.35 | 2.14 | 1.19 | 6.92 | 6.2 | 2.86 | 7.83 | 3.01 | 5.53
4 | ATCGATAGGTCGAAGGTGAGTATACCCACCCGAA | 0.952 | 0.85 | -0.301 | 0.557 | -0.268 | 2.9 | 4.53 | 5.41 | 3.58 | 5.43 | -0.27 | 1.54 | 0.544 | -0.0222 | 0.323 | 0.78 | 0.0246 | 2.02 | -0.0833 | 1.76
5 | CCTACTGGGCCATTCAGGGGTCATTGATCATATG | 3.39 | 3.59 | 3.43 | 4.16 | -0.118 | 4.49 | 2.95 | 3.73 | 1.27 | 2.64 | 3.55 | 4.44 | -0.679 | -0.364 | 2.13 | 5.18 | 1.05 | 5.59 | 0.603 | 3.03
6 | CCGAGTAGTTTATGGGGCATTCAGGCAACGGTGA | 0.0687 | -0.0173 | -0.197 | 0.53 | -0.0668 | 0.806 | 0.147 | 0.448 | -0.234 | 0.108 | 1.6 | 1.4 | -0.427 | -0.259 | 0.266 | -0.181 | -0.00127 | -0.101 | -0.193 | 0.282
7 | TCATATAGGTCAATGCTAGGTGAAAGTCCGATCT | 5.19 | 4.7 | 1.51 | 3.52 | 1.02 | 5 | 5.86 | 6.06 | 4.7 | 5.89 | 6.69 | 6.83 | 1.25 | 2.16 | 2.7 | 2.78 | 0.347 | 3.7 | 1.3 | 4.21
